Results with a measured potency or affinity are listed apart. Unmarked numbers belong to inactive results. How the calls were made is not given here.

The assay in a line: viability loss in HEK293 cells – cell-based, plate reader, cherry-picked samples, cytotoxicity control, dose response (AID 743446). Particulars: active compounds read low; at 26 µM unless noted.
Regarding `COc1ccc(Cl)cc1C(=O)Nc1nc2ccccc2[nH]1`, the max activity is 69.4% [at 0.195 µM]. In the case of `CCc1nnc2cccc(Cl)n12` it was -9.24% [at 1.6 µM]; in that of `O=C(CN1C(=O)c2ccccc2S1(=O)=O)c1ccc2c(c1)OCCCO2`, -22% [at 0.8 µM].

`COc1ccc(-n2nnnc2-c2nc3ccccc3s2)cc1`: the max activity was 34.3% [at 0.8 µM]. The value for `O=C(CN1C(=O)c2ccccc2S1(=O)=O)Nc1ncc(Cl)cc1Cl` was -12.9% [at 1.6 µM]. In the case of `Cc1ccc2nc(-c3ccc(NC(=O)c4cccnc4)cc3)oc2c1` it was -17.1% [at 0.1 µM]; in that of `Cc1ccnc(Nc2nc(-c3sc(C)nc3C)cs2)c1`, -16.3% [at 6 µM]; in that of `COc1cc(C(=O)Nc2nc(-c3cccs3)cs2)cc(OC)c1OC`, 53.9% [at 6 µM]. Regarding `Cc1ccc2nc(-c3ccccc3)nn2c1`, the max activity is 68.6% [at 3 µM].

For the molecule `COc1ccc(NC(=O)N(C)C[C@@H]2OCCCC[C@H](C)Oc3ccc(NC(=O)C4CCCCC4)cc3C(=O)N([C@H](C)CO)C[C@@H]2C)cc1`, the max activity is 11.8%. With `C[C@@H]1CN([C@H](C)CO)C(=O)c2cc(C#CCN(C)C)cnc2O[C@@H]1CN(C)C(=O)CN1CCOCC1`, the max activity is 12.9% [at 0.195 µM]. In the case of `COCC#Cc1ccc2c(c1)O[C@H](CN(C)S(=O)(=O)c1cccc(F)c1)[C@@H](C)CN([C@H](C)CO)S2(=O)=O` it was 14.5% [at 0.195 µM].

Consider `O=c1c2c(nc3cc(-c4ccc(F)cc4)[nH]n13)CCCC2`, for which the max activity is -12.8%.
